Test results published in PubChem BioAssay AID1159580 (chemical genetic matrix, 2015).
“And” between values parts separate entries of the source, which are not always exact repeats. Equal values may be shown once. Among all 5,500 compounds or so, about 2,000 (36%) were called active. Another 18% or so got no clear call; they are omitted. Rule as the data show it: active = normalized growth mostly below about 0.91 (no sharp cut-off); inconclusive = no clear call, values can overlap the other calls; inactive = mostly above about 0.92. This is one part of the list.

Test: chemical genetic growth profiling, strain panel (AID 1159580);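 also: tested at 20 µM; growth read once vehicle control cultures reached saturation at 30 °C; 1 = growth at the plate median or of vehicle wells; lower values mean less growth of the strain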
Conditions: S. cerevisiae deletion strains, growth OD

Measured: normalized growth

CCOC(=O)C1=C(C)NC(C)=C(C(=O)OC)C1c1cccc([N+](=O)[O-])c1 (stereo unspecified)
inactive: locus YAL013W, strain DEP1, hits give low values 1 and 0.987 | locus YAL021C, strain ccr4, hits give low values 0.996 | locus YAL026C, strain drs2, hits give low values 1.01 | locus YAL030W, strain snc1, hits give low values 0.997 | locus YBL061C, strain skt5, hits give low values 1 | locus YBR009C, strain hhf1, hits give low values 1.01 | locus YBR021W, strain FUR4, hits give low values 0.977 | locus YBR023C, strain chs3, hits give low values 0.999 | locus YBR171W, strain sec66, hits give low values 1.01 | locus YBR229C, strain ROT2, hits give low values 1.01 | locus YBR231C, strain swc5, hits give low values 0.999 | locus YBR279W, strain paf1, hits give low values 1.01 | locus YCL011C, strain gbp2, hits give low values 0.995 | locus YCL016C, strain dcc1, hits give low values 1.01 | locus YCL029C, strain bik1, hits give low values 1.01 | locus YCL061C, strain MRC1 (second series), hits give low values 0.985 | locus YCL061C, strain MRC1, hits give low values 1.01 | locus YCL069W, strain vba3, hits give low values 1.01 | locus YCR088W, strain abp1, hits give low values 1.01 | locus YDL005C, strain med2, hits give low values 1.01 | locus YDL035C, strain GPR1, hits give low values 1 | locus YDL040C, strain nat1, hits give low values 1 | locus YDL074C, strain BRE1, hits give low values 0.988 | locus YDL101C, strain DUN1, hits give low values 1 | locus YDL134C, strain PPH21, hits give low values 1 | locus YDL185W, strain tfp1, hits give low values 0.996 | locus YDL192W, strain arf1, hits give low values 1 | locus YDR001C, strain nth1, hits give low values 1.01 | locus YDR069C, strain doa4, hits give low values 1.01 | locus YDR101C, strain arx1, hits give low values 0.997 | locus YDR137W, strain rgp1, hits give low values 0.98 | locus YDR150W, strain NUM1, hits give low values 1 | locus YDR159W, strain sac3, hits give low values 1.01 | locus YDR162C, strain NBP2, hits give low values 0.945 | locus YDR195W, strain ref2 1.03 | locus YDR297W, strain sur2, hits give low values 1 | locus YDR318W, strain mcm21, hits give low values 1.02 | locus YDR334W, strain swr1, hits give low values 1.02 | locus YDR335W, strain msn5, hits give low values 1.02 | locus YDR363W, strain ESC2, hits give low values 1 | locus YDR388W, hits give low values 1.01 | locus YDR392W, strain spt3, hits give low values 0.946 | locus YDR502C, strain sam2, hits give low values 1 | locus YEL003W, strain gim4, hits give low values 1.01 | locus YEL037C, strain rad23, hits give low values 1.01 | locus YEL061C, strain CIN8 (second series), hits give low values 1.01 | locus YEL061C, strain CIN8, hits give low values 0.994 | locus YER002W, strain NOP16, hits give low values 0.933 | locus YER015W, strain faa2, hits give low values 1.02 | locus YER016W, strain bim1, hits give low values 1.01 | locus YER110C, hits give low values 1.01 | locus YER111C, strain swi4, hits give low values 1.02 | locus YER155C, strain BEM2 (second series), hits give low values 1.03 | locus YER155C, strain BEM2, hits give low values 0.997 | locus YER167W, strain BCK2, hits give low values 1 | locus YFR010W, strain ubp6, hits give low values 1.02 | locus YGL078C, strain dbp3, hits give low values 1.01 | locus YGL086W, strain mad1, hits give low values 1.02 | locus YGL167C, strain pmr1, hits give low values 1 | locus YGL173C, strain kem1, hits give low values 1.01 | locus YGL227W, strain vid30, hits give low values 1.01 | locus YGL240W, strain doc1, hits give low values 0.994 | locus YGL248W, strain PDE1, hits give low values 0.998 | locus YGL253W, strain hxk2, hits give low values 1 | locus YGR078C, strain PAC10, hits give low values 0.977 | locus YGR135W, strain pre9, hits give low values 0.977 | locus YGR229C, strain SMI1, hits give low values 0.961 and 1 | locus YGR252W, strain gcn5, hits give low values 1.02 | locus YHR013C, strain ard1, hits give low values 1.03 | locus YHR027C, strain rpn1, hits give low values 1.01 | locus YHR030C, strain SLT2, hits give low values 1.01 | locus YHR079C, strain IRE1 (second series), hits give low values 1 | locus YHR094C, strain hxt1, hits give low values 0.994 | locus YHR129C, strain ARP1, hits give low values 1.01 | locus YHR142W, strain chs7, hits give low values 0.976 | locus YHR200W, strain rpn10, hits give low values 1 | locus YIL066C, strain RNR3, hits give low values 1.02 | locus YIL073C, strain SPO22, hits give low values 1.04 | locus YIL125W, strain kgd1, hits give low values 0.999 | locus YIR030C, strain dcg1, hits give low values 0.999 | locus YJL092W, strain hpr5, hits give low values 1 | locus YJL095W, strain BCK1 (second series), hits give low values 1.01 | locus YJL095W, strain BCK1, hits give low values 0.994 | locus YJL115W, strain asf1, hits give low values 1.02 | locus YJL129C, strain trk1, hits give low values 0.992 | locus YJL134W, strain LCB3, hits give low values 1 | locus YJL154C, strain vps35, hits give low values 1.02 | locus YJL164C, strain tpk1, hits give low values 1.01 | locus YJL166W, strain qcr8, hits give low values 1.01 | locus YJL168C, strain set2, hits give low values 1.01 | locus YJL187C, strain SWE1 (second series), hits give low values 1.01
